These results are taken from PubChem BioAssay (NCI).

Molecules are shown by their SMILES. The panel holds about 83,000 compounds, 20% with a hit somewhere; the sample as a whole holds those more often.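 How to read the values: 0–100, growth inhibition (40 = 60% inhibited); 0, no net growth; -100 to 0, cell death (-40 = 40% of starting cells died; -100 = all dead).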 Unmarked numbers belong to inactive results. Calls of active or inactive are those of the source. How the source made its calls: active means growth percent below 10; inactive means the rest.

Among the test systems are SK-MEL-2 melanoma; EKVX NSCLC; SN12C renal; UO-31 renal; TK-10 renal; ACHN renal; CAKI-1 renal; A498 renal; CCRF-CEM leukemia; MOLT-4 leukemia; SR leukemia; RPMI-8226 leukemia; OVCAR-8 ovarian; OVCAR-5 ovarian; OVCAR-4 ovarian; SK-OV-3 ovarian; IGROV1 ovarian; OVCAR-3 ovarian; HS 578T breast; NCI/ADR-RES ovarian.
Holding throughout (test): NCI-60 one-dose screen, 48 h (100 = growth as untreated, 0 = no growth, -100 = all killed)
Details in all cases: 10 µM unless noted

For the compound `Cn1cc(C(=O)c2nc(-c3c[nH]c4ccc(Br)cc34)no2)c2cc(F)ccc21`, the growth was 97.5% with SK-MEL-2 melanoma; 73.2% in the assay on EKVX NSCLC; 92.8% in the assay with SN12C renal; 68.8% in the assay with UO-31 renal; 115% in the assay on TK-10 renal; 89.6% in the assay with ACHN renal. The growth is 80.1% in the assay on CAKI-1 renal; 107% in the assay with A498 renal; 100% in the assay on CCRF-CEM leukemia; 94.8% in the assay with MOLT-4 leukemia; 101% in the assay on SR leukemia; 99.5% in the assay with RPMI-8226 leukemia. Besides, the growth in the assay with OVCAR-8 ovarian is 94.6%; in the assay on OVCAR-5 ovarian it was 99.3%; in the assay with OVCAR-4 ovarian it was 93.1%; with SK-OV-3 ovarian, 87.9%; in the assay on IGROV1 ovarian, 61.3%; with OVCAR-3 ovarian, 97.2%. For the same compound, the figures for the growth in the assay with HS 578T breast and with NCI/ADR-RES ovarian were 85% and 94.1%, respectively.

With `Cn1c(NCCc2ccc(O)c(O)c2)nc2c1c(=O)n(Cc1ccc(Cl)c(Cl)c1)c(=O)n2C`, the growth in the assay with SK-MEL-2 melanoma is 91.2%; in the assay with EKVX NSCLC it was 81.2%; in the assay on SN12C renal it was 71.5%; in the assay on UO-31 renal, 34%; in the assay with TK-10 renal, 65.9%; in the assay on ACHN renal it was 41.8%. For the same compound, the growth in the assay with CAKI-1 renal was 62.8%; with A498 renal, 98.4%; in the assay with CCRF-CEM leukemia, 17.8%; in the assay with MOLT-4 leukemia it was 11.8%; in the assay on SR leukemia, 56%; in the assay on RPMI-8226 leukemia, 19.1%. The growth is 74.4% in the assay with OVCAR-8 ovarian; 83.1% with OVCAR-5 ovarian; 52.8% in the assay with OVCAR-4 ovarian; 81% in the assay on SK-OV-3 ovarian; 32% with IGROV1 ovarian; 64.9% in the assay with OVCAR-3 ovarian. Moreover, the results for the growth in the assay with HS 578T breast and with NCI/ADR-RES ovarian were 75.6% and 77.3%, respectively.

Take `O=C(O)c1c(=O)cccc2ssc12`: the growth is 11.6% in the assay on SK-MEL-2 melanoma; 11% with EKVX NSCLC; 14.3% with SN12C renal; 21.7% in the assay with UO-31 renal; 4.78% (active) in the assay on TK-10 renal; 3.95% (active) in the assay with ACHN renal. The growth is 68.5% in the assay with CAKI-1 renal; -76.8% (active) with A498 renal; 4.61% (active) with CCRF-CEM leukemia; -23.3% (active) in the assay on MOLT-4 leukemia; -9.58% (active) with SR leukemia; 4.35% (active) with RPMI-8226 leukemia. Besides, the growth was 24.1% with OVCAR-8 ovarian; -52.8% (active) in the assay on OVCAR-5 ovarian; -37.1% (active) in the assay with OVCAR-4 ovarian; 39.1% with SK-OV-3 ovarian; 76.1% in the assay on IGROV1 ovarian; -34.3% (active) in the assay on OVCAR-3 ovarian. The growth with HS 578T breast was 22.4%; in the assay with NCI/ADR-RES ovarian, 29.2%.

`C=C1c2nc3ccccc3n2C=C(c2ccc(Cl)cc2)N1Cc1ccc(OC)cc1`: the growth in the assay with SK-MEL-2 melanoma was 70.4%; in the assay with EKVX NSCLC, 71.3%; in the assay on SN12C renal it was 92.2%; in the assay on UO-31 renal, 52.2%; in the assay with TK-10 renal, 138%; with ACHN renal, 89.5%. Further, the growth with CAKI-1 renal is 85.7%; in the assay with A498 renal, 90.5%; in the assay with CCRF-CEM leukemia it was 86.3%; in the assay on MOLT-4 leukemia, 64.8%; in the assay on SR leukemia, -2.2% (active); in the assay on RPMI-8226 leukemia, 30.9%. Besides, the growth with OVCAR-8 ovarian was 91.1%; in the assay on OVCAR-5 ovarian, 72.1%; in the assay with OVCAR-4 ovarian, 71.6%; with SK-OV-3 ovarian, 85.8%; with IGROV1 ovarian, 55.2%; in the assay on OVCAR-3 ovarian it was 85.4%. The growth is 104% in the assay on HS 578T breast and 62.7% in the assay on NCI/ADR-RES ovarian.

As to `CCCOc1cc2ccccc2cc1C(=O)Nc1nc(N)c2c(ccc3nccc32)[nH]1`, the growth with SK-MEL-2 melanoma is -49.6% (active); in the assay with EKVX NSCLC it was -73.7% (active); with SN12C renal it was -63.6% (active); in the assay with UO-31 renal, -65% (active); in the assay on TK-10 renal, -37.3% (active); in the assay on ACHN renal, -80.9% (active). Moreover, the growth with CAKI-1 renal is -46.7% (active); in the assay on A498 renal, -87.6% (active); in the assay with CCRF-CEM leukemia, -13% (active); in the assay on MOLT-4 leukemia, -40.9% (active); with SR leukemia it was -16.2% (active); in the assay on RPMI-8226 leukemia it was -40.5% (active). Also, the growth in the assay with OVCAR-8 ovarian was -49% (active); in the assay on OVCAR-5 ovarian, -67.7% (active); in the assay with OVCAR-4 ovarian, -50.9% (active); with SK-OV-3 ovarian, -77.2% (active); with IGROV1 ovarian, -47% (active); in the assay with OVCAR-3 ovarian it was -60.5% (active). Further, the growth in the assay with HS 578T breast was -56.1% (active); in the assay on NCI/ADR-RES ovarian, -8.57% (active).

Consider `Cn1cccc1-c1nc2c3c(ccc2[nH]1)C(=O)c1ccccc1C3=O`, for which the growth was 91.4% in the assay with SK-MEL-2 melanoma; 65.2% with EKVX NSCLC; 91.9% in the assay with SN12C renal; 58.7% in the assay with UO-31 renal; 98.7% in the assay with TK-10 renal; 80.7% with ACHN renal. In addition, the growth with CAKI-1 renal is 96.3%; with A498 renal, 88.7%; with CCRF-CEM leukemia it was 78.9%; with MOLT-4 leukemia, 62.1%; in the assay on SR leukemia, 27.1%; in the assay on RPMI-8226 leukemia, 61.5%. The growth is 85.8% in the assay on OVCAR-8 ovarian; 90.4% with OVCAR-5 ovarian; 46.5% in the assay on OVCAR-4 ovarian; 118% in the assay with SK-OV-3 ovarian; 79.1% with IGROV1 ovarian; 95% in the assay on OVCAR-3 ovarian. The growth in the assay with HS 578T breast was 115%; in the assay with NCI/ADR-RES ovarian it was 81.8%.

As to `COC(=O)c1ccc2oc(NC(=O)c3ccc(Nc4ccc([N+](=O)[O-])cc4C)c([N+](=O)[O-])c3)nc2c1`, the growth in the assay with SK-MEL-2 melanoma is 101%; in the assay with EKVX NSCLC, 79.9%; with SN12C renal, 97.2%; with UO-31 renal, 90.7%; in the assay with TK-10 renal it was 100%; with ACHN renal, 104%. The growth in the assay on CAKI-1 renal was 89.5%; in the assay with A498 renal, 108%; with CCRF-CEM leukemia it was 107%; with MOLT-4 leukemia, 105%; in the assay with SR leukemia it was 111%; with RPMI-8226 leukemia, 108%. For the same compound, the growth is 104% in the assay on OVCAR-8 ovarian; 109% in the assay on OVCAR-5 ovarian; 100% with OVCAR-4 ovarian; 102% in the assay with SK-OV-3 ovarian; 104% in the assay on IGROV1 ovarian; 105% in the assay on OVCAR-3 ovarian. Besides, the growth was 93.2% in the assay on HS 578T breast and 106% with NCI/ADR-RES ovarian.

With `Cn1cc(-c2nonc2-c2cn(C)c3ccc(F)cc23)c2ccccc21`, the growth with SK-MEL-2 melanoma is 30.6%; in the assay on EKVX NSCLC, 47.6%; in the assay on SN12C renal, 33.8%; with UO-31 renal it was 26.9%; in the assay with TK-10 renal it was 60.6%; in the assay with ACHN renal it was 38.7%. For the same compound, the growth with CAKI-1 renal is 26.2%; in the assay with A498 renal it was -2.88% (active); in the assay on CCRF-CEM leukemia, 14.9%; in the assay with MOLT-4 leukemia it was 15.9%; in the assay with SR leukemia, 31.3%; with RPMI-8226 leukemia, 13.5%. The growth was 28.5% in the assay on OVCAR-8 ovarian; 41.5% in the assay on OVCAR-5 ovarian; 41.6% with OVCAR-4 ovarian; 41.5% in the assay with SK-OV-3 ovarian; 24.6% with IGROV1 ovarian; 3.84% (active) in the assay on HS 578T breast. Also, the growth in the assay with NCI/ADR-RES ovarian is 4.44% (active).
